# Bioassay records (PubChem)
# USP17 inh – inhibitors of human USP17 deubiquitinase | A8MUK1 | purified USP17, Ub-rhodamine cleavage fluorescence, 3 h | inhibition, % at 50 µM | 6.5% of 47,000 active
# Target sequence (A8MUK1 whole entry, looked up): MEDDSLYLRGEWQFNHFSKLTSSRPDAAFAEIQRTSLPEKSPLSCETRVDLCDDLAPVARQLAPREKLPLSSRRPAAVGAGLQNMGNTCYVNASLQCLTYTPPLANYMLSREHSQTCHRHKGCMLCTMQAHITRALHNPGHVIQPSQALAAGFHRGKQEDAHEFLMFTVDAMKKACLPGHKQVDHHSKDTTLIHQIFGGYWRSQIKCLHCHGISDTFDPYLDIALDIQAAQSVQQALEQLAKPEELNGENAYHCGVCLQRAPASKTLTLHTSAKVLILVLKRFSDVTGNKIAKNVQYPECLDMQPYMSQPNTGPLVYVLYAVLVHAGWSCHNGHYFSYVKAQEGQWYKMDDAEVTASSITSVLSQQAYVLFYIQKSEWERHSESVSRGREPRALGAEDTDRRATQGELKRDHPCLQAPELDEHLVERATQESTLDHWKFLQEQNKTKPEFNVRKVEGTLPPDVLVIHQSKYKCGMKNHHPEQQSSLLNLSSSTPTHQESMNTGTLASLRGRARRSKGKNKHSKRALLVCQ
# USP8 block – blocks human USP8 ubiquitin-rhodamine cleavage | P40818 | purified USP8, Ub-rhodamine cleavage fluorescence, 30 min | inhibition, % at 20 µM | 4.2% of 47,000 active
# USP28 inh – human USP28 deubiquitinase inhibition. Q96RU2. purified USP28, Ub-rhodamine cleavage fluorescence, 30 min. inhibition, % at 25 µM. 3% of 47,000 active
# USP10 inh – blocks human USP10 ubiquitin-rhodamine cleavage; Q14694; purified USP10, Ub-rhodamine fluorescence, 60 min; inhibition, % at 20 µM; 1.1% of 47,000 active; AID 1645856
# USP30 block – inhibitors of human USP30 deubiquitinase; AID 1645860; purified USP30, Ub-rhodamine cleavage fluorescence; inhibition, % at 25 µM; 5.3% of 47,000 active; Q70CQ3
# The depositor's hits bear a star; . = no result shown. Compounds with a hit are over-represented: about 14% of the library has one in this group of screens. Cut-off read from the data, not from the text of the source: active = inhibition above about 30%; inactive = the rest.
SMILES,USP17 inh,USP8 block,USP28 inh,USP10 inh,USP30 block
CN(C(=O)OC(C)(C)C)C1CCC2(CC1)Cc1c(N)nc(N)nc1O2 (centres undefined),-14,-11,-4,-2,-25
CNc1cc(C(=O)N2CCOC(c3cccc(-c4cncnc4)n3)C2)ccn1 (centres undefined),6,8,-5,2,2
Cc1ccc(CN2C[C@@H]3c4nc(N(C)C)ncc4CS(=O)(=O)[C@@H]3C2)cc1,-3,1,7,4,31*
COc1ccc(C(=O)Nc2ccc3c(N4CCOCC4)ncnc3c2)cc1,-12,8,3,-1,-19
CC(=O)N1CCC(c2cc(-c3ccccc3C(=O)O)nc(C)n2)CC1,12,20,7,0,18
C=C1CCC2[C@](C)(CCC[C@]2(C)C(=O)OC)[C@H]1CCc1ccoc1CNC(CCSC)C(=O)O (some centres undefined),28,43*,-15,-8,-60
Cc1cc(N2CCOCC2)nc2ccc(NC(=O)CCC(=O)Nc3ccc(F)cc3)cc12,60*,10,12,11,39*
COc1ccc(CNC(=O)C(C)n2nc(-c3ccco3)c(-c3cc(C)no3)cc2=O)cc1 (centres undefined),64*,28,23,13,28
COCCn1c(SCC(=O)Nc2ccc(NC(=O)c3ccco3)c(OC)c2)nc2ccccc2c1=O,-57,20,-9,-3,-41
Cc1ccccc1NC(=O)Cn1c(N2CCOCC2)nc2cc(C)n(C)c2c1=O,36*,5,10,-6,62*
COc1cnc(CSc2ccc(F)cc2)cc1OCC(=O)Nc1ccccc1F,41*,13,7,17,43*
O=C(CCc1nnc2n(Cc3ccc(F)cc3)c(=O)c3ccccc3n12)NCc1ccccn1,3,-26,0,-1,20
Cc1cc(C)c2nc(NC(=O)C3(c4ccccc4)CC3)sc2c1,0,8,6,4,0
Cc1cc2c(cc1S(=O)(=O)N1CCN(Cc3ccccc3)CC1)OCC(=O)N2,-13,-2,-1,2,0
Oc1cc(O)cc(/C=C/c2ccc(O)c(O)c2)c1,40*,1,49*,-4,31*
COc1ccc(C(=O)NC2(Cc3ccccc3)N=C3C(C)=CC=CN3C2=O)cc1 (centres undefined),19,21,12,2,9
CCc1nc2ccc(C(=O)Nc3nc(-c4ccc5c(c4)CCN5C(=O)c4cccc(F)c4)c(C)s3)cc2nc1CC,13,11,-3,1,-41
O=C(CN1CCCCC1)Nc1nc(-c2ccc3c(c2)CCN3C(=O)C2CC2)cs1,31*,12,15,-2,14
COc1ccc(NS(=O)(=O)c2cc(NC(=O)CCc3ccccc3)ccc2N2CCOCC2)cc1,1,0,7,2,17
CN(CC(=O)Nc1ccc(Cl)cc1)c1cnn(-c2nc3ccccc3[nH]2)c(=O)c1Cl,10,30*,20,25,3
Cc1cccc2c1N(CC(=O)NCc1ccccc1)C(=O)C1CCCN1C2=O (centres undefined),-4,0,-4,1,7
O=C(CSc1ccc(-c2cccc([N+](=O)[O-])c2)nn1)Nc1cccc(F)c1,79*,70*,40*,46*,45*
CCc1nc2n(n1)C(CC(=O)Nc1cccc(Cl)c1Cl)C(=O)N2 (centres undefined),9,13,5,-1,8
CCOc1ccccc1-c1noc(CCn2c(=O)[nH]c3ccccc3c2=O)n1,10,21,11,4,35*
COC(=O)c1ccc(C(=O)Nc2cc3ccccc3cc2NC(=O)c2ccc(C(=O)OC)cc2)cc1,68*,16,2,13,41*
SMILES,USP17 inh,USP8 block,USP28 inh,USP10 inh,USP30 block
O=C(NCc1csc(-c2ccccc2)n1)c1ccccc1F,7,9,19,2,3
O=S(=O)(NCCc1csc(-c2ccc(F)cc2)n1)c1ccc(F)cc1,17,14,14,7,12
Cn1c(SCc2ccccc2)nnc1-c1csc(-c2ccccc2)n1,38*,22,41*,19,53*
COc1cccc(N2CCN(C(=O)CCNS(=O)(=O)c3ccc4c(c3)CCC(=O)N4)CC2)c1,58*,10,1,0,-1
CC(C)(C)OC(=O)N1CCC[C@]2(CCC(=O)N2)[C@H]1c1ccc(F)cc1,12,25,14,1,31*
O=C(Cn1cnc(NC(=O)c2ccc(F)cc2)n1)Nc1ccccc1,2,4,6,3,11
COc1cccc(C(=O)Nc2ccccc2C(=O)NCCc2ccccc2)c1,29,-2,13,10,49*
Cc1nc2c(-c3ccc(F)cc3)c(C)[nH]n2c(=O)c1CCC(C)C,8,6,6,24,26
Oc1ccc2ccccc2c1CN1CCN(c2ncccn2)CC1,36*,0,.,0,.
